Usually AC50 stands for the concentration at which the activity in the assay is half-maximal.

Inconclusive results are not listed. The source made the active and inactive calls. Rule for the calls: active = hit-call score of the fitted dose curve at least 0.9, where 1 is the maximum; inconclusive = response in the unintended direction; inactive = score below 0.9.

This is an account of results in PubChem BioAssay (EPA / NIEHS).

Chain of human Adenosine A2a Receptor (AdoRA2a), ADORA2A (gene 135) (P29274 whole entry, looked up): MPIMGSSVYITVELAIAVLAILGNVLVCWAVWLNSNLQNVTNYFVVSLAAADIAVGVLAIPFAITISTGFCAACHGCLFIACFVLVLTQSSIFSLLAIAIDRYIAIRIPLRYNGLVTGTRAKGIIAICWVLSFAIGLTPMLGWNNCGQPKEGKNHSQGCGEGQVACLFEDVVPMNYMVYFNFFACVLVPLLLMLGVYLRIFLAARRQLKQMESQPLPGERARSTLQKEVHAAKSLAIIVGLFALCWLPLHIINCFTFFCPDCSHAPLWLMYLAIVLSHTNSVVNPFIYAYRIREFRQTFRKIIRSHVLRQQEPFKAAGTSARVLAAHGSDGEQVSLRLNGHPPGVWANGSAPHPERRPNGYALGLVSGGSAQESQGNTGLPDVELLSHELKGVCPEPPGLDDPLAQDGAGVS

The target of the first experiment is human Adenosine A1 Receptor (AdoRA1), ADORA1 (gene 134) (UniProt P30542). Put plainly: NVS_GPCR_hAdoRA1: NovaScreen (NVS) G Protein-Coupled Receptor Assay for human Adenosine A1 Receptor (AdoRA1) (AID 2283254). An outline of the steps: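 Membranes from human cortical tissue were incubated with radioligand and test chemical for 1 hour, then filtered and counted. Activity was taken as signal loss relative to DMSO, screened at 25 uM in duplicate before concentration-response follow-up.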
Chain of human Adenosine A1 Receptor (AdoRA1), ADORA1 (gene 134) (P30542 whole entry, looked up): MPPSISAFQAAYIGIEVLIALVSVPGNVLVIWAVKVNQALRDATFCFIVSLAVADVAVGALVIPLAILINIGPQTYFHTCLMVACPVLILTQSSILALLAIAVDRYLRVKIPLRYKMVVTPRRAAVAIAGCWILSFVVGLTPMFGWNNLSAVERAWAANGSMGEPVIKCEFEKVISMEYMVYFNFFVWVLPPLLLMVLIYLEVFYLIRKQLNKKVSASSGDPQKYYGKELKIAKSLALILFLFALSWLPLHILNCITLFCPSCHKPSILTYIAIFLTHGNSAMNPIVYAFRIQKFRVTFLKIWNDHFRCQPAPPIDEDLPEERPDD
Turning to `Cc1ccc2c(c1N)C(=O)c1ccccc1C2=O`, the AC50 is 16.3 µM (active).
With `CSC(C)(C)C=NO`, the compound was classed as inactive.
In the case of `Cc1cc(C)c(C(=O)P(=O)(c2ccccc2)c2ccccc2)c(C)c1`, the AC50 was 36 µM (active).
As to `CCNc1nc(Cl)nc(NC(C)(C)C)n1`, the compound was called inactive.

The target of another experiment is human Adenosine A2a Receptor (AdoRA2a), ADORA2A (gene 135) (UniProt P29274). Put plainly: NVS_GPCR_hAdoRA2a: NovaScreen (NVS) G Protein-Coupled Receptor Assay for human Adenosine A2a Receptor (AdoRA2a) (AID 2283256). An outline of the steps:
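Compounds screened in duplicate at 25 uM, with actives followed up in concentration series, for displacement of a radioligand from HEK293-derived receptor protein. Bound counts read by filter scintillation at 1.5 hours, DMSO as baseline.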
Turning to `N#Cc1c(-c2ccc(Cl)cc2)[nH]c(C(F)(F)F)c1Br`, the call was inactive.
Consider `Cc1ccc2c(c1N)C(=O)c1ccccc1C2=O`, for which the AC50 was 4.77 µM (active).
With `CSC(C)(C)C=NO`, the result was inactive.
For the compound `O=[N+]([O-])c1cc(Cl)ccc1Cl`, the result was inactive.

A further experiment deals with human Adrenergic, Beta 1 Receptor (Adrb1), ADRB1 (gene 153) (UniProt P08588). Put plainly: NVS_GPCR_hAdrb1: NovaScreen (NVS) G Protein-Coupled Receptor Assay for human Adrenergic, Beta 1 Receptor (Adrb1) (AID 2283258). The essentials: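 Membranes/protein extracted from human neuroepithelioma cells, radioligand competition binding read by filtration and scintillation 2 h post-dose. Single 25 uM duplicate screen, then concentration-response follow-up; DMSO as negative control.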
Chain of human Adrenergic, Beta 1 Receptor (Adrb1), ADRB1 (gene 153) (P08588 whole entry, looked up): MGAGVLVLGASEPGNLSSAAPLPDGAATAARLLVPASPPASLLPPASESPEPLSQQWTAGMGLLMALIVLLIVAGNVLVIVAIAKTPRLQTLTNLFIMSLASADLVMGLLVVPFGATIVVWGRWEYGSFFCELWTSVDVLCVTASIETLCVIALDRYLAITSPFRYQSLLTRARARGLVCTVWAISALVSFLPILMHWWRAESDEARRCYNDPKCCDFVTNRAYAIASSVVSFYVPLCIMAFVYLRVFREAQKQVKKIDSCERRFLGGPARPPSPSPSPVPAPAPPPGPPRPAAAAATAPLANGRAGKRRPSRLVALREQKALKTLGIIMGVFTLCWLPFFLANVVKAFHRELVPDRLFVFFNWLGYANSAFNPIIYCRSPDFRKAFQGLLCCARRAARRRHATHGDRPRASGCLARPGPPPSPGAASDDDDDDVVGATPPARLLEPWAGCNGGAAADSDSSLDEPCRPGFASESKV
Take `CCCN(CCC)c1c([N+](=O)[O-])cc(C(C)C)cc1[N+](=O)[O-]`: the compound was classed as inactive.
On to `CCOP(=S)(Oc1ccc([N+](=O)[O-])cc1)c1ccccc1` (centres undefined), for which the compound was classed as inactive.
`CCCCN(CCCC)SN(C)C(=O)Oc1cccc2c1OC(C)(C)C2`: the result was inactive.

A further experiment deals with human Adrenergic, Alpha 2c Receptor (Adra2C), ADRA2C (gene 152) (UniProt P18825). Kind of experiment: NVS_GPCR_hAdra2C: NovaScreen (NVS) G Protein-Coupled Receptor Assay for human Adrenergic, Alpha 2c Receptor (Adra2C) (AID 2283259). As to the method: NVS_GPCR_hAdra2C is a biochemical, single-readout assay that uses extracted gene-proteins from SF9 in a cell-free assay. Measurements were taken 1 hour after chemical dosing in a 96-well plate.NVS_GPCR_hAdra2C is one of one assay component(s) measured or calculated from the NVS_GPCR_hAdra2C assay. It is designed to make measurements of radioligand binding, a form of binding reporter, as detected with scintillation counting signals by Filter-based radiodetection technology.Data from the assay component NVS_GPCR_hAdra2C was analyzed into 1 assay endpoint. This assay endpoint, NVS_GPCR_hAdra2C, was analyzed in the positive analysis fitting direction relative to DMSO as the negative control and baseline of activity. Using a type of binding reporter, loss-of-signal activity can be used to understand changes in the binding as they relate to the gene ADRA2C. Furthermore, this assay endpoint can be referred to as a primary readout, because the performed assay has only produced 1 assay endpoint. To generalize the intended target to other relatable targets, this assay endpoint is annotated to the gpcr intended target family, where the subfamily is rhodopsin-like receptor.
Chain of human Adrenergic, Alpha 2c Receptor (Adra2C), ADRA2C (gene 152) (P18825 whole entry, looked up): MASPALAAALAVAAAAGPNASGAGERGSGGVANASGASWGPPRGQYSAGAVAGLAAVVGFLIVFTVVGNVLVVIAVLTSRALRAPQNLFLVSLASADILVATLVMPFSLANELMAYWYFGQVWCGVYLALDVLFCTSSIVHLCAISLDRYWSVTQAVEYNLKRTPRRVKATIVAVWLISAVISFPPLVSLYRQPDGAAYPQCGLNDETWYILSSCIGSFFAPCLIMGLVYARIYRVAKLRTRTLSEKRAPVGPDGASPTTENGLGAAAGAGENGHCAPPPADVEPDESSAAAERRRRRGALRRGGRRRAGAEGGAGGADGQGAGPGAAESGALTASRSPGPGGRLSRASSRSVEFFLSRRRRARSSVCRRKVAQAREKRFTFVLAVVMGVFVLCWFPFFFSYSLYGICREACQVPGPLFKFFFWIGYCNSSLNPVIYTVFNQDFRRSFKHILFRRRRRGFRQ
Binding assays used specific radioligands (tritiated, iodinated) with non-radioactive competitive displacement ligands in agonist or antagonist protocols (as indicated) and various reference compounds and inhibitors to titrate specific binding to receptors and transporters. Most enzyme assays (CYPs, kinases, phosphatases, proteases, HDACs) used recombinant protein and specific substrates (fluorescence mostly, some colorimetric and radioactive) and inhibitors, followed by a biochemical separation of substrate and product. All assays for the biochemical HTS were initially run in duplicate at a single concentration (10 uM for CYP450 assays and 25 uM for all others). […] Each assay was run with positive and negative controls, and concurrent controls on every plate. […]
`CSC(C)(C)C=NO`: the outcome was inactive.
As for `CCCCCCCc1ccc(O)cc1`, the compound was classed as inactive.
For the compound `CC1(C)CN=C(NN=C(/C=C/c2ccc(C(F)(F)F)cc2)/C=C/c2ccc(C(F)(F)F)cc2)NC1`, the AC50 is 8.95 µM (active).
